ST2 inh = blocks human ST2 binding to IL-33 | inhibition, % for hits at 17 µM | 78,000 tested, 2.3% active | Q01638 | AlphaLISA ST2-Fc/biotin-IL-33 interaction, 1 h; in the data active = inhibition above about 30%
* marks the source's active call; other numbers are inactive results. This is one part of a sample in which hits are shown more often than they occur.

Results for C#C[C@H]1CN2CC[C@H]1C[C@@H]2CNC(=S)Nc1cc(OC)cc(OC)c1 ?
ST2 inh: inactive

What do the screens show for `Fc1ccccc1N1CCN(Cc2ccc(Cl)cc2)CC1`?
ST2 inh: inactive

How did O=[N+]([O-])c1cc(Cl)ccc1N1CCN(Cc2ccccc2)CC1 do in these assays?
ST2 inh: 31%*

How did CCOC(=O)Cc1csc(NC(=O)c2cccn(Cc3c(F)cccc3Cl)c2=O)n1 do in these assays?
ST2 inh: inactive

Results for O=[N+]([O-])c1ccc(N2CCN(Cc3ccc(F)c(Br)c3)CC2)cc1 ?
ST2 inh: 31%*

How did c1cc2c(c(-c3nccc4[nH]ccc34)c1)CCNC2 do in these assays?
ST2 inh: inactive

What do the screens show for `O=[N+]([O-])c1ccc(CN2CCN(c3ccc(Cl)cc3)CC2)cc1`?
ST2 inh: inactive

What do the screens show for `O=C(O)C(c1c(O)c2ccccc2oc1=O)c1c(O)c2ccccc2oc1=O`?
ST2 inh: inactive

Results for COc1ccc(-c2cc([C@H]3CN4CC[C@H]3C[C@@H]4COC(=O)NC3CCCCC3)n(C)n2)cc1 ?
ST2 inh: inactive

How did CN1CCN(C[C@H]2CN3CC[C@H]2C[C@@H]3CNC(=S)NCc2ccco2)CC1 do in these assays?
ST2 inh: inactive

How did Cc1cccc(C(C)C)c1NC(=O)CNC(C)Cc1cnccn1 (configuration not stated) do in these assays?
ST2 inh: inactive

What do the screens show for `CSc1ccc(-c2ccc3n(c2=O)C[C@H]2C[C@@H]3CN(C(=O)CCC(=O)O)C2)cc1`?
ST2 inh: inactive

What do the screens show for `Cc1ccc(C(CN)CC(=O)O)cc1` (configuration not stated)?
ST2 inh: inactive

How did O=[N+]([O-])c1ccc(N2CCN(Cc3ccc(Cl)cc3)CC2)cc1 do in these assays?
ST2 inh: inactive

What do the screens show for `Cc1ccccc1CN1CCN(c2cccc(Cl)c2)CC1`?
ST2 inh: inactive

Results for C=CCN(C)C[C@H]1CN2CC[C@H]1C[C@@H]2CNC(=S)NCc1ccco1 ?
ST2 inh: inactive

What do the screens show for `CN1CCN(Cc2ccc(F)c(Br)c2)CC1`?
ST2 inh: inactive

Results for O=[N+]([O-])c1ccc(N2CCN(Cc3ccc(O)cc3)CC2)cc1 ?
ST2 inh: inactive

Bioassay records as filed in PubChem.
